# “And” between values parts separate entries of the source, which are not always exact repeats. Equal values may be shown once. Some structures have more than one record in an assay (separate samples or runs), and their calls can disagree. The source made the active and inactive calls. The calls were made as follows: active = hit-call score of the fitted dose curve at least 0.9, where 1 is the maximum; inactive = score below 0.9.
# Read-out: Interleukin-8 (IL8), CXCL8 (gene 3576)
# Assay: BSK_3C_IL8: BioMAP Diversity Plus: 3C Assay for Interleukin-8 (IL8) Biomarker Activity (AID 2283020)
# Conditions: primary human endothelial cells (HUVEC); actives raise or lower the signal
# Description: BSK_3C is a cell-based, multiplexed-readout assay that uses umbilical vein endothelium, a human vascular primary cell, with measurements taken at 24 hours after chemical dosing in a 96-well plate.BSK_3C_IL8 is an assay component measured in the BSK_3C assay. It measures IL-8 antibody related to regulation of gene expression using ELISA technology.Data from the assay component BSK_3C_IL8 was analyzed into 1 assay endpoint. This assay endpoint, BSK_3C_IL8, was analyzed with bidirectional fitting relative to DMSO as the negative control and baseline of activity. Using a type of binding reporter, gain or loss-of-signal activity can be used to understand changes in the signaling as they relate to the gene CXCL8. Furthermore, this assay endpoint can be referred to as a primary readout, because this assay has produced multiple assay endpoints where this one serves a signaling function. To generalize the intended target to other relatable targets, this assay endpoint is annotated to the cytokine intended target family, where the subfamily is interleukins.
# The levels of cell surface (or secreted, indicated by the prefix "s") biomarker endpoints were measured by ELISA. Overt cytotoxicity to cells in confluent adherent cultures (all systems other than the BT system) was assessed by measuring total protein levels using sulforhodamine B (SRB) staining in parallel cultures at the time of biomarker measurements, indicated as SRB endpoints. For proliferation assays for adherent cell types, individual cell types are cultured at sub-confluence and relative cell numbers quantified by SRB staining at time points optimized for each system (48 h: 3C and CASM3C systems; 72 h: BT and HDF3CGF systems; 96 h: SAg system). SRB was performed by staining cells with 0.1% SRB after fixation with 10% TCA and reading wells at 560 nm.Viability and proliferation of PBMC (T cells) was quantified by Alamar Blue reduction for the SAg and BT systems. For PBMC viability (referred to as PBMC Cytotoxicity within the assay endpoint names), cells were plated (75,000/well in a 96-well plate) and then chemical samples added for 1 h before addition of activators, SEB and TSST-1 (20 ng/mL final concentration each). Cells were incubated for 90 h. Then, Alamar Blue (20 uL/well) (Invitrogen, Cat DAL1100) was added for 6 h, and the plates were read with a fluorescence microplate reader at 546/580 nm (excitation/emission). For PBMC proliferation, cells were plated and activated as above but incubated for only 16 h prior to addition of Alamar Blue. Plates were read after 6 h.
SMILES,outcome,AC50
CC(CCl)OP(=O)(OC(C)CCl)OC(C)CCl (stereo not given),inactive,
OCCCC(F)(F)C(F)(F)C(F)(F)C(F)(F)C(F)(F)C(F)(F)C(F)(F)F,,44.9 µM (active) and 47.6 µM (active)
O=P(O)(O)OCCC(F)(F)C(F)(F)C(F)(F)C(F)(F)C(F)(F)C(F)(F)F,inactive,
CCCCCCC(C)OC(=O)CCCCC(=O)OC(C)CCCCCC (stereo not given),inactive,
C=C(C)C(=O)OCCC(F)(F)C(F)(F)C(F)(F)C(F)(F)C(F)(C(F)(F)F)C(F)(F)F,inactive,
FC(F)(F)C(F)(F)CNCC(F)(F)C(F)(F)F,inactive,30 µM (active)
CCCCCCCCCCCCCCCC[N+](C)(C)Cc1ccccc1,,7.59 µM (active)
OCC(F)(F)C(F)(F)C(F)(F)F,inactive,
COC(=O)CCC(F)(F)C(F)(F)C(F)(F)C(F)(F)F,inactive,
O=S(=O)(OCC(F)F)C(F)(F)F,inactive,
Cc1ccc(S(=O)(=O)OCC(F)(F)C(F)(F)C(F)(F)C(F)(F)C(F)(F)C(F)F)cc1,inactive,
O=C(O)C(F)(F)C(F)(F)C(F)(F)C(F)(F)F,inactive,
O=C(O)C(F)(F)C(F)(F)C(F)(F)C(F)(F)C(F)(F)C(F)(F)C(F)(F)C(F)(F)C(F)(F)C(F)(F)C(F)(F)C(F)(F)F,,23.6 µM (active) and 8.82 µM (active)
CO[Si](OC)(c1ccccc1)c1ccccc1,,20 µM (active)
O=C(O)C=C(C(F)(F)F)C(F)(F)F,inactive,
O[Si](c1ccccc1)(c1ccccc1)c1ccccc1,inactive,
O=C(O)C(F)(F)C(F)(F)C(F)F,inactive,
NC(=O)C(F)(F)C(F)(F)C(F)(F)C(F)(F)F,inactive,
FC(F)(F)C(F)(F)C(F)(F)C(F)(F)C(F)(F)C(F)(F)CCS,inactive,
C=C(C)C(=O)OCC(F)(F)C(F)(F)C(F)(F)F,inactive,

SMILES,outcome,AC50
CS(C)(=O)=O,inactive,
CCCCNc1ccccc1,inactive,
OCC(F)(F)C(F)(F)C(F)(F)C(F)F,inactive,
FC(F)(F)C(F)(F)C(F)(F)C(F)(F)C(F)(F)CCI,inactive,
CCO[Si](CCC(F)(F)C(F)(F)C(F)(F)C(F)(F)C(F)(F)C(F)(F)F)(OCC)OCC,inactive,
C=CC(=O)OCC(F)(F)C(F)(F)C(F)(F)C(F)(F)COC(=O)C=C,,23.6 µM (active) and 44.4 µM (active)
N=C(N)C(F)(F)C(F)(F)C(F)(F)C(F)(F)C(F)(F)C(F)(F)C(F)(F)F,inactive,
Nc1ccc([N+](=O)[O-])cc1O,inactive,
C=CC(F)(F)C(F)(F)C(F)(F)C(F)(F)C(F)(F)C(F)(F)C(F)(F)C(F)(F)C=C,inactive,
FC(F)(F)C(F)(F)C(F)(F)C(F)(F)C(F)(F)C(F)(F)C(F)(F)I,inactive,
O=C(O)C(F)(F)C(F)(F)C(F)(F)C(F)(F)C(F)(F)C(F)(F)C(F)(F)C(F)(F)C(F)(F)C(F)(F)C(F)(F)C(F)(F)C(F)(F)F,inactive,
O=C(O)C(F)(F)C(F)(F)C(F)(F)F,inactive,
FC(F)(F)C(F)(F)C(F)(F)C(F)(F)C(F)(F)C(F)(F)C(F)(F)C(F)(F)F,inactive,
C=CC/C=C/C/C=C/C/C=C/C,inactive,
FC(F)(F)C(F)(F)C(F)(F)C(F)(F)C(F)(F)C(F)(F)C(F)(F)C(F)(F)CCS,inactive,
O=S(=O)(OCCOC(F)(F)F)C(F)(F)F,inactive,
FC(F)(F)C(F)(F)C(F)(F)C(F)(F)C(F)(F)C(F)(F)CC1CO1 (stereo not given),inactive,
FC(F)(F)C(F)(F)C(F)(F)N(C(F)(F)C(F)(F)C(F)(F)F)C(F)(F)C(F)(F)C(F)(F)F,inactive,
C#C[C@]1(O)CC[C@H]2[C@@H]3CCc4cc(OC)ccc4[C@H]3CC[C@@]21C,,3.97 µM (active)
